Data published in PubChem BioAssay (EPA / NIEHS).
Records with an inconclusive call do not appear. Activity calls are given as the source filed them. How the source made its calls: active means hit-call score of the fitted dose curve at least 0.9, where 1 is the maximum; inconclusive means response in the unintended direction; inactive means score below 0.9.

biological target: human Serotonin, 5-Hydroxytryptamine Receptor 7 (5HT7), HTR7 (gene 3363) (UniProt P34969); assay: NVS_GPCR_h5HT7: NovaScreen (NVS) G Protein-Coupled Receptor Assay for human Serotonin, 5-Hydroxytryptamine Receptor 7 (5HT7) (AID 2283255)
Sequence (P34969 whole entry, looked up): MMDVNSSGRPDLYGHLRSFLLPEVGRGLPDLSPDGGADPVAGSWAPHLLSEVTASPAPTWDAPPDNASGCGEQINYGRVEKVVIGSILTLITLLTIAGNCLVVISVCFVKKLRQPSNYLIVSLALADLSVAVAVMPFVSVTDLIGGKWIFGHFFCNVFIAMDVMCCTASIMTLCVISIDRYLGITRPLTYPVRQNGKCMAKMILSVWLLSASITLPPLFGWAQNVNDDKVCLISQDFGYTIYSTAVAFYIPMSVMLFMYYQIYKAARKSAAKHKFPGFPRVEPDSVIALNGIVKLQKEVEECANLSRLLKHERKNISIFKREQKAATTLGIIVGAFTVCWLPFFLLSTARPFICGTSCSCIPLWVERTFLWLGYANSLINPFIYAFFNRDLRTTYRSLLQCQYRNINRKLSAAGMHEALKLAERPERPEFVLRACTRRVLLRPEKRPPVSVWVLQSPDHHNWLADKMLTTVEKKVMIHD
Description: NVS_GPCR_h5HT7 is a biochemical, single-readout assay that uses extracted gene-proteins from CHO in a cell-free assay. Measurements were taken 1 hour after chemical dosing in a 96-well plate.NVS_GPCR_h5HT7 is one of one assay component(s) measured or calculated from the NVS_GPCR_h5HT7 assay. It is designed to make measurements of radioligand binding, a form of binding reporter, as detected with scintillation counting signals by Filter-based radiodetection technology.Data from the assay component NVS_GPCR_h5HT7 was analyzed into 1 assay endpoint. This assay endpoint, NVS_GPCR_h5HT7, was analyzed in the positive analysis fitting direction relative to DMSO as the negative control and baseline of activity. Using a type of binding reporter, loss-of-signal activity can be used to understand changes in the binding as they relate to the gene HTR7. Furthermore, this assay endpoint can be referred to as a primary readout, because the performed assay has only produced 1 assay endpoint. To generalize the intended target to other relatable targets, this assay endpoint is annotated to the gpcr intended target family, where the subfamily is rhodopsin-like receptor.
Binding assays used specific radioligands (tritiated, iodinated) with non-radioactive competitive displacement ligands in agonist or antagonist protocols (as indicated) and various reference compounds and inhibitors to titrate specific binding to receptors and transporters. Most enzyme assays (CYPs, kinases, phosphatases, proteases, HDACs) used recombinant protein and specific substrates (fluorescence mostly, some colorimetric and radioactive) and inhibitors, followed by a biochemical separation of substrate and product. All assays for the biochemical HTS were initially run in duplicate at a single concentration (10 uM for CYP450 assays and 25 uM for all others). […] Each assay was run with positive and negative controls, and concurrent controls on every plate. The follow-up (secondary) screen tested active chemical-pairs in concentration series, as well as a few additional assays not tested in the primary screen, some selected negative inactives, and several cases re-run in the concentration series for confirmatory purposes.

AC50, active:
NCc1cccc(C2CCN(C(=O)c3ccc(C#Cc4ccccc4F)o3)CC2)c1 6.87 µM, CN(C)c1ccc(C(=C2C=CC(=[N+](C)C)C=C2)c2ccc(N(C)C)cc2)cc1 4.11 µM, CN(C[C@@H](CC[N+]12CCC(C3CCCCC3)(CC1)CC2)c1ccc(Cl)c(Cl)c1)C(=O)c1cc(C(F)(F)F)cc(C(F)(F)F)c1 1.53 µM, Cc1occc1C(=O)Nc1ccc(C(=O)N2CCC(F)(F)/C(=C\C(=O)N3CCC(N4CCCCC4)CC3)c3ccccc32)cc1 4.89 µM, CCCCCCCCCCCC[N+](C)(C)C 17.3 µM, Cc1cc(F)ccc1-c1cc(N2CC[C@@H](O)[C@H]2CO)ncc1N(C)C(=O)C(C)(C)c1cc(C(F)(F)F)cc(C(F)(F)F)c1 2.69 µM, O=c1[nH]sc2ccccc12 14.7 µM, COc1cccc([C@H](O)C2CCN(CCc3ccc(F)cc3)CC2)c1OC 0.395 µM, CN(C)C(=O)C1(N2CCCCC2)CCN(CC[C@@]2(c3ccc(Cl)c(Cl)c3)CN(C(=O)c3ccccc3)CCO2)CC1 3.39 µM, CCN(CC)C(=O)c1cc(S(=O)(=O)Cc2ccccc2)c(N2CCC(c3ccccc3)CC2)cc1N(CC)CCN(C)C 8.87 µM, COc1cc(C(=O)NC2CCN(C)CC2)ccc1Nc1ncc2c(n1)N(C1CCCC1)CC(F)(F)C(=O)N2C 3.25 µM, CCOC(=O)O[C@H](C)OC(=O)c1ccc2c(c1)cc(C(=O)NC1CCN(C(C)C)CC1)n2Cc1cc(-c2ccc(Cl)s2)on1 2.12 µM, CCN(Cc1cccnc1)C(=O)c1cccc(Cl)c1[C@]1(C)C(=O)N(Cc2ccc(OC)cc2OC)c2ccc(Cl)cc21 6.41 µM, O=C1c2ccccc2C(=O)N1CCc1noc(-c2ccc(CN3CCCCCC3)s2)n1 8.12 µM, CCCCCCCCOC(=O)c1cc(O)c(O)c(O)c1 17 µM, CCN(Cc1cccc(S(=O)(=O)O)c1)c1ccc(C(=C2C=CC(=[N+](CC)Cc3cccc(S(=O)(=O)O)c3)C=C2)c2ccccc2S(=O)(=O)[O-])cc1 10.3 µM

outcome, inactive:
CN1C(=O)N(c2ccccc2Br)Cc2cnc(Nc3ccc4c(c3)OCC(CO)O4)nc21 (stereo not given), CCCCCCCCCC(=O)O, COc1ccc2cc(S(=O)(=O)N[C@H](CC(=O)N[C@H](Cc3ccc(CN4[C@H](C)CCC[C@@H]4C)cc3)C(=O)N(C)C(C)C)c3ccc4c(c3)OCO4)ccc2c1, Cc1cc2c(cc1C(F)(F)F)N(C(=O)Nc1ccc(Oc3cccnc3C)nc1)CC2
